Test results taken from PubChem BioAssay (NCI).
About 83,000 compounds went through this panel and 20% of them were active in at least one assay; those are over-represented in the sample as a whole.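 Each cell line was grown in a 96-well plate and treated with one concentration of compound for 48 hours. Values below 10 were considered active.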 Active and inactive are the calls of the source.

test system: SF-295 CNS; test: NCI-60 one-dose screen, 48 h (100 = growth as untreated, 0 = no growth, -100 = all killed); conditions: 10 µM unless noted

Row | Structure (SMILES) | growth
1 | CCCCCSB(SCCCCC)c1ccccc1 | 105% (inactive)
2 | c1ccc(CNc2ccc3nc(CCC4CCCCC4)[nH]c3c2)cc1 | 81% (inactive)
3 | S=c1ssnc1-c1cccs1 | 78.3% (inactive)
4 | O=C(/C=C/c1ccc(Br)cc1)c1ccc(-n2cc(CN3CCN(c4cc5c(cc4F)c(=O)c(C(=O)O)cn5C4CC4)CC3)nn2)cc1 | 87.6% (inactive)
5 | COc1ccc(Cc2cnc(NC(=O)c3sc4ccccc4c3Cl)s2)cc1 | 14.9% (inactive)
6 | N#C/C(=C\c1ccc(Cl)cc1Cl)C(=O)Nc1ncc(Cc2ccc(Cl)c(Cl)c2)s1 | 89.9% (inactive)
7 | N#Cc1c(-c2cccc([N+](=O)[O-])c2)cc(-c2ccc(Nc3nc(Nc4ccc(F)cc4)nc(Nc4ccc(F)cc4)n3)cc2)nc1N | 102% (inactive)
8 | O=C(CCCCCCN1CC(=O)N2[C@@H](c3ccc(Cl)cc3)c3[nH]c4ccccc4c3C[C@H]2C1=O)NO | 80.6% (inactive)
9 | CCCCCCCCn1ccc2cc(NC(=O)Cn3cc(CN4CCC(C)CC4)nn3)ccc21 | -74.3% (active)
10 | CCCC(O)Cn1ncc(C(=O)OCC)c1NC(=O)NCc1cccc(F)c1 (stereo unspecified) | 93.3% (inactive)
11 | COc1cc2c3c(c1O)-c1ccccc1[C@@H]1OC(=O)N(CC2)[C@H]31 | 103% (inactive)
12 | C/C(=C(/c1ccc(Cl)cc1)c1ccc(OCCCN(C)C)cc1)c1ccc(Cl)cc1 | 110% (inactive)
13 | Cc1cc(C(=O)Nc2cc(Nc3ncccc3-c3ncnc4nc[nH]c34)ccc2F)cc(C(F)(F)F)c1 | 78.4% (inactive)
14 | CCOC(=O)NN1CC(O)=C(c2nc(-c3ccc(Br)cc3)cs2)C1=N | 90.9% (inactive)
15 | O=C1C(Cl)=C(NCCN2CCOCC2)C(=O)c2ncccc21 | -40.5% (active)
16 | O=C(Nc1ccc(F)cc1)Nc1ccccc1CNc1nc(Nc2ccc(OCCN3CCCC3)cc2)ncc1Cl | 82.3% (inactive)
17 | C[C@H]1[C@H](C)CC[C@]2(C(=O)O)CC[C@]3(C)C(=CC[C@@H]4[C@@]5(C)C[C@@H](Cc6cn([C@@H]7O[C@H](CO)[C@@H](O)[C@H](O)[C@H]7O)nn6)[C@H](O)C(C)(C)[C@@H]5CC[C@]43C)[C@H]12 | 98.8% (inactive)
18 | COC(=O)c1ccc2c(c1)c1c(C)c3ccncc3c(C)c1n2C | 24.1% (inactive)

Row | Structure (SMILES) | growth
19 | COc1cc(C(=O)c2c(-c3ccccc3)oc3c(OC)cccc23)cc(OC)c1O | 2.85% (active)
20 | C=C1C(=O)O[C@H]2[C@H]1CC/C(CNC(=O)c1cc3ccccc3[nH]1)=C\CC[C@@]1(C)O[C@@H]21 | 42.3% (inactive)
21 | O=P(O)(O)OCC1OC(n2cnc3c(NCc4ccccc4)ncnc32)C(O)C1O (stereo unspecified) | 52.4% (inactive)
22 | CCN(CC)CCCNCc1cc(-c2ccccc2)nc2cc(Cl)ccc12 | 79.9% (inactive)
23 | COc1cc2nc(Nc3cccc(F)c3)nc(Nc3cc(C)[nH]n3)c2cc1OC | -92.1% [20 µM] (active)
24 | CCC/C(=N\NC(N)=O)C(OC)OC | 112% (inactive)
25 | O=C1c2cc3c(cc2-c2c1c1ccc(Cl)cc1c(=O)n2C[C@H](O)CO)OCO3 | -14.8% (active)
26 | CCSC1=CC(=O)c2ccccc2C1=O | 97.2% (inactive)
27 | COc1cc(-c2nc3occn3c2-c2ccnc(NCCCNS(=O)(=O)c3ccccc3)n2)ccc1F | 46% (inactive)
28 | COC1=CC(c2ccc[nH]2)=N/C1=C\c1[nH]c(C)c(CC(=O)OCc2ccccc2)c1C | -50.1% (active)
29 | O=C(CSc1nnc2sc(Nc3cccc(Cl)c3)nn12)c1ccc(F)cc1 | 97.2% (inactive)
30 | COc1ccc(C2=Nc3c(N)ncnc3NC(c3cccc(Nc4ccnc5cc(C(F)(F)F)ccc45)c3)C2)cc1 (stereo unspecified) | 61.9% (inactive)
31 | Nc1c(C(=O)Nc2cccc3ncccc23)sc2nc3c(cc12)C(=O)CCC3 | 21.3% (inactive)
32 | C#CCn1cnc2c(Nc3cccc(NC(=O)CCl)c3)ncnc21 | 59.7% (inactive)
33 | COc1cc2oc(-c3cccc(NC(=O)c4ccc5c(c4)OCO5)c3)cc(=O)c2c(OC)c1OC | 53.9% (inactive)
34 | CCOC(=O)CSc1nc2sc3c(c2c(=O)n1-c1ccc([N+](=O)[O-])cc1)CCCCC3 | 59.3% (inactive)
35 | Cn1cc(-c2nn3cc(-c4ccccc4)nc3s2)c2ccccc21 | 78.9% (inactive)
36 | C=C1C(=O)O[C@H]2[C@H]1CC/C(COC(=O)NCCCCCCCCNC(=O)OC/C1=C/CC[C@@]3(C)O[C@H]3[C@H]3OC(=O)C(=C)[C@@H]3CC1)=C\CC[C@@]1(C)O[C@@H]21 | -21.7% (active)
